# Measurements as given in PubChem BioAssay AID2567 (National Center for Advancing Translational Sciences (NCATS), 2010).
# Results filed as inconclusive are left out. Active and inactive are the calls of the source. The call rests on the fitted dose curve; in most records, active means well fitted antagonist curve with a large enough effect in the main read-out, with a control signal flat; inconclusive means small, poorly fitted or top-dose-only effect; inactive means no such curve, though single readings can be large or run the other way.
# Target: Neuropeptide S receptor (Homo sapiens) (UniProt Q6W5P4)
# Assay: Confirmation Concentration-Response Assay for Antagonists of the Neuropeptide S Receptor: Calcium Signal Transduction, SAR for Probe
# Conditions: CHO-NPSR cells, NPS-induced calcium fluorescence, FDSS; series mostly up to 19.3 µM
# From the text: NIH Chemical Genomics Center [NCGC] NIH Molecular Libraries Probe Production centers Network [MLPCN] MLPCN Grant: X01-DA026210-01 Assay Submitter (PI): Heilig, Markus Alexander NCGC Assay Overview: Neuropeptide S receptor (NPSR), previously known as GPR154, is a recently de-orphanized G protein coupled receptor. Its endogenous ligand is the 20 amino acids peptide Neuropeptide S (NPS). […] NPS and its receptor are found in various tissues. Specifically they are highly expressed in brain areas that have been implicated in modulation of arousal, stress and anxiety. Central administration of NPS in mice produces an unusual profile of activity by inducing wakefulness and arousal, while at the same time suppressing anxiety. Therefore, NPSR may represent a novel drug target for the treatment of sleep and anxiety disorders. To identify NPSR antagonists, we developed a cell-based assay with transfected NPS receptor. NPS can stimulate the production of cAMP as well as release intracellular calcium in Chinese hamster ovary cells stably expressing NPS receptor. This change in intracellular calcium can be detected using a calcium indicator dye on a calcium imaging plate reader system (FDSS).
# NCGC Assay Protocol Summary: A Chinese hamster ovary (CHO) cell line stably expressing the NPS receptor (CHO-NPSR) was obtained from Dr. Heilig lab at NIAAA and maintained in F-12 Kaighn's media (Invitrogen, Carlsbad, CA, 21127) supplemented with 10 % FBS, 100 units/ml penicillin, 100 ug/ml streptomycin and 250 ug/ml geneticin at 37C, 5% CO2 in a humidified atmosphere. Before the assay, aliquots of cells were frozen and stored at -135C. The assay was performed on a FDSS-7000 kinetic plate reader in 1536-well format. For both agonist (1-220s) and antagonist (221-400s) phases, the maximums of kinetic fluorescence responses were converted separately into text files using the instrument's software data export utility. Data for agonist response were normalized to the controls for basal activity (DMSO only) and 100% activation (NPS). […] AC50 values were determined from concentration-response data modeled with the standard Hill equation. NPS 1536-well FDSS assay protocol: (1) Frozen CHO-NPSR cells were thaw, washed once with fresh media and resuspended in F-12 Kaighn's media supplemented with 10 % FBS, 100 units/ml penicillin and 100 ug/ml streptomycin. Cells were plated at 3 ul/well (1200 cells) to black, clear-bottom, tissue-culture treated 1536-well plates, and then cultured at 37C, 5 % CO2 for 16 to 30 hours. (2) Add 3 ul of calcium dye (from High Performance PBX Calcium Assay Kit, BD Biosciences). The calcium dye was prepared according to the manufactory's instruction. (3) Incubation at 37C, 5 % CO2 for 60 to 120 min. (4) Load plates to FDSS-7000. The following steps were performed on FDSS-7000. (5) Record fluorescent background (Ex 480 nm, Em 520-560 nm) for 10 s. (6) Add 23 nl/well of compound in DMSO solution. The final titration for each compound was between 0.6 nM and 46 uM. Record agonist response for 210 s. (7) Add 2 ul of stimulation reagent (1X HBSS buffer, 0.1% BSA, 60 nM NPS). Record antagonist response for 140 s. Keywords: MLSMR, MLPCN, NIH Roadmap, qHTS, NCGC, NPS, Neuropeptide S Antagonists
# Neuropeptide S receptor (Homo sapiens), sequence (Q6W5P4 whole entry, looked up): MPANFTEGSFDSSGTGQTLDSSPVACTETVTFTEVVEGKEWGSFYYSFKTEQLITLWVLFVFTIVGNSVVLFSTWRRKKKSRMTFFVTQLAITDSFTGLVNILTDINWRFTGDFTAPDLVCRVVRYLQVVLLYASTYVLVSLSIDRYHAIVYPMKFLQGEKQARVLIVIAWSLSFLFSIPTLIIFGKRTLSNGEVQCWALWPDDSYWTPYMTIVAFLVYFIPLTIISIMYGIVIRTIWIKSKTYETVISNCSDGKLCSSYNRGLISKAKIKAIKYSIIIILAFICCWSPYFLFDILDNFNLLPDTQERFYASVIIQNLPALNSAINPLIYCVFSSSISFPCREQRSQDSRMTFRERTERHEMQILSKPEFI
row,Structure (SMILES),Potency
1,Cc1nn(C)cc1/C=N/NC(=S)Nc1ccccc1,inactive
2,NC(=O)OCC(COC(N)=O)c1ccccc1,inactive
3,C(=N\Nc1nc(-c2ccccn2)nc2ccccc12)/c1ccccc1,inactive
4,CCSc1nc2c(c(=O)n1Cc1ccccc1)SC(C)C2 (stereo not given),inactive
5,Cc1ccc(NC(=S)NNC(C)(C)C)cc1,inactive
6,COc1ccc(C2c3ccccc3Oc3ncn(CCN4CCOCC4)c(=N)c32)cc1OC (stereo not given),0.694 µM (active)
7,CN(C)C(=S)N=Nc1[nH]c2ccccc2c1O,inactive
8,COc1cccc(C2c3c(ncn(-c4ccccc4SC)c3=N)Oc3ccc4ccccc4c32)c1 (stereo not given),0.438 µM (active)
9,COc1ccc(C2c3c(n(CCc4ccccc4)cnc3=N)Oc3ccc4ccccc4c32)cc1OC (stereo not given),inactive
10,COc1ccc2c(c1)Oc1ncn(CCN3CCOCC3)c(=N)c1C2c1ccc(OC)c(OC)c1 (stereo not given),11 µM (active)
11,O=C(NCc1ccc(F)cc1)n1cc(P(=S)(c2ccccc2)c2ccccc2)c2ccccc21,inactive
12,c1ccc(P(c2ccccc2)c2cnc3ccccn23)cc1,11 µM (active)
13,COc1cccc2sc(Nc3nc(-c4ccccn4)cs3)nc12,3.16 µM (active)
14,COc1cccc(C2c3c(ncn(-c4ccc(F)cc4)c3=N)Oc3ccc4ccccc4c32)c1 (stereo not given),3.48 µM (active)
15,C[n+]1cc(C(O)(c2ccccc2)c2ccccc2)n2ccccc21,inactive
16,COc1cccc(C2c3c(ncn(-c4ccccc4OC)c3=N)Oc3ccc4ccccc4c32)c1 (stereo not given),1.1 µM (active)
17,COc1cccc(C2c3c(ncn(-c4cccc(Br)c4)c3=N)Oc3ccc4ccccc4c32)c1 (stereo not given),4.38 µM (active)
18,CC(=O)c1sc(N/N=C\c2ccccc2O)nc1C,1.12 µM (active)
19,Cc1nc2ccccn2c1P(=O)(c1ccccc1)c1ccccc1,inactive
20,COc1cccc(C2c3c(ncn(-c4ccc(-c5ccccc5)cc4)c3=N)Oc3ccc4ccccc4c32)c1 (stereo not given),inactive

row,Structure (SMILES),Potency
1,COc1ccc(C2c3c(ncn(CCc4ccccc4)c3=N)Oc3ccc4ccccc4c32)cc1OC (stereo not given),inactive
2,COc1cccc(C2c3c(ncn(-c4cccc(C#N)c4)c3=N)Oc3ccc4ccccc4c32)c1 (stereo not given),4.38 µM (active)
3,CCOC(=O)c1ccc(-n2cnc3c(c2=N)C(c2cccc(OC)c2)c2c(ccc4ccccc24)O3)cc1 (stereo not given),2.76 µM (active)
4,COc1cccc(C2c3c(ncn(-c4ccccc4Cl)c3=N)Oc3ccc4ccccc4c32)c1 (stereo not given),5.52 µM (active)
5,COc1ccc(C2c3ccc4ccccc4c3Oc3ncn(CCN4CCOCC4)c(=N)c32)cc1OC (stereo not given),8.74 µM (active)
6,Cc1c(C(O)(c2ccccc2)c2ccccc2)[n+]2ccccc2n1C,inactive
7,COc1cccc(C2c3c(ncn(-c4ccc5c(c4)OCO5)c3=N)Oc3ccc4ccccc4c32)c1 (stereo not given),0.552 µM (active)
8,COc1cccc(C2c3c(ncn(-c4ccc(Br)cc4)c3=N)Oc3ccc4ccccc4c32)c1 (stereo not given),2.76 µM (active)
9,COc1cccc(C2c3c(ncn(-c4cccnc4)c3=N)Oc3ccc4ccccc4c32)c1 (stereo not given),2.76 µM (active)
10,Cc1nnc(NC(=O)c2cccc(S(=O)(=O)N3CCc4ccccc43)c2)s1,inactive
11,COc1ccc(C2c3c(N)nc(CCc4ccccc4)nc3Oc3ccc4ccccc4c32)cc1OC (stereo not given),inactive
12,C/C(=N\Nc1ncc(Cl)cc1Cl)c1ccccn1,2.51 µM (active)
13,NC(=S)N/N=C/c1ncc(C(F)(F)F)cc1Cl,inactive
14,COc1cccc(C2c3c(ncn(-c4ccc(C(C)(C)C)cc4)c3=N)Oc3ccc4ccccc4c32)c1 (stereo not given),5.52 µM (active)
15,COc1cccc(C2c3c(ncn(-c4ccccc4C(C)(C)C)c3=N)Oc3ccc4ccccc4c32)c1 (stereo not given),4.38 µM (active)
16,O=C1OC(c2ccccc2)(c2ccccc2)N2CCN(C(=O)NCc3ccc(F)cc3)CC12 (stereo not given),0.139 µM (active)
17,COc1cccc(C2c3c(ncn(-c4ccc(C#N)cc4)c3=N)Oc3ccc4ccccc4c32)c1 (stereo not given),5.52 µM (active)
18,OC(c1ccccc1)(c1ccccc1)c1cnc2ccccn12,inactive
19,Cn1cc(P(=O)(c2ccccc2)c2ccccc2)c2ccccc21,inactive
20,COc1cccc(C2c3c(ncn(-c4ccncc4)c3=N)Oc3ccc4ccccc4c32)c1 (stereo not given),4.38 µM (active)
